The list is not random: actives were taken first. Their share in the collection is about 5.2%.
mIDH1 inhibitor – human IDH1 R132H inhibition; IDH1-R132H enzyme, NADPH consumption, diaphorase/resazurin fluorescence; Potency, µM (titrated, usually from 76.6 µM), usual class: inhibitors; actives 0.093% (n = 390,000); AID 602179; note: nearly all actives have a fitted effect of over 65% in size
Target sequence (O75874 whole entry R132H, stated change not applied): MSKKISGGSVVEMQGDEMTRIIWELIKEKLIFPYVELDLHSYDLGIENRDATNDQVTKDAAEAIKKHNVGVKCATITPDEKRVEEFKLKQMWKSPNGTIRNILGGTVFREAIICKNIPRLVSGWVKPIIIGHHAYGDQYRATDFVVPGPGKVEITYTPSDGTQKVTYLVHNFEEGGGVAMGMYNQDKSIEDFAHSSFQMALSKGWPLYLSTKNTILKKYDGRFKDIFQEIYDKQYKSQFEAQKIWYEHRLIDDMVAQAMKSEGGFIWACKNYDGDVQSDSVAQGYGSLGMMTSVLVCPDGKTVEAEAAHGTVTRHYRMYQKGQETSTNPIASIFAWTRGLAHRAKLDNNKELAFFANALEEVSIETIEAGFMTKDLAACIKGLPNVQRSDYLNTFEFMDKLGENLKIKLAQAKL
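IDH1-R132H (0.5 ug/mL dispensed) in pH 7.5 Tris buffer was preincubated 30 min with compound, then given a substrate mix of 0.016 mM NADPH and 2 mM alpha-KG for 80 min at room temperature; remaining NADPH was read by diaphorase/resazurin fluorescence.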
TrxR1 inh – blocks rat thioredoxin reductase 1; Potency, µM (doses to about 114 µM), actives largely listed as inhibitors; actives 1% (n = 390,000); recombinant rTrxR1, NADPH fluorescence consumption, selenite substrate; O89049; note: nearly all actives have a fitted effect of over 65% in size
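Rat TrxR1 (90 nM in the dispensed reagent) was pre-reduced with 400 uM NADPH for 5 min at room temperature, then incubated with compound for 15 min. After 400 uM selenite was added, NADPH fluorescence (Ex 340/Em 450 nm) was followed for 8 min.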
TrxR1 substrate – is turned over as a substrate by rat TrxR1; O89049; purified TrxR1 substrate turnover, NADPH consumption readout; Potency, µM (highest dose often 114 µM); actives 0.01% (n = 390,000); note: nearly all actives have a fitted effect of over 50% in size
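Rat TrxR1, dispensed at 90 nM, was prereduced with 400 uM NADPH (final) for 5 min at ~22 deg C, then incubated with compound 15 min before 400 uM selenite. A first-read NADPH fluorescence drop versus no-compound background flagged substrates.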
VDR inh – inhibitors of human vitamin D receptor; VDR-SRC2-3 peptide fluorescence polarization, 2 h; Potency, µM, actives largely listed as inhibitors; AID 504847; P11473; actives 0.93% (n = 400,000)
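Two reagent solutions held at 4 deg C in the dark were dispensed, compounds pinned at 23 nl, and the mixture incubated 2 h at room temperature. Read-out: fluorescence polarization of VDR–SRC2-3 peptide binding.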
PLK1 PBD block – PLK1 (human) polo-box domain binding inhibition | Plk1 PBD binding of FITC phosphopeptide, fluorescence polarization | Potency, µM, actives largely listed as inhibitors | actives 2.8% (n = 360,000) | AID 720504; note: series mostly up to about 57 µM; nearly all actives have a fitted effect of over 65% in size
Sfp PPTase inh – blocks B. subtilis Sfp PPTase activity; Q9F4F7; Biochemical Sfp PPTase activity, qHTS; Potency, µM, hits mostly inhibitors; actives 3.5% (n = 310,000);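 note: the enzyme is Sfp with the accession as filed and its product quenches rhodamine fluorescence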
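Buffer: 50 mM Hepes-Na pH 7.6, 10 mM MgCl2, 0.01% Nonidet P-40, 0.01% BSA. Enzyme 15 nM, pre-exposed to compound 15 min; substrates then added and fluorescence change tracked over 30 min.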
Each line names hits and unclear results; the compound was inactive in the other large screens. Calls come from the whole dose curve; as a rule, active = well fitted curve in the direction sought with a large enough effect; inconclusive = small, poorly fitted or top-dose-only effect, or another doubt; inactive = no such curve, though single readings can be large; an effect the other way counts as inactive or inconclusive.

ClCC1=Nc2cccc3cccc(c23)N1	Sfp PPTase inh 63µM (no result: mIDH1 inhibitor, TrxR1 inh, TrxR1 substrate, VDR inh, PLK1 PBD block)
Cc1nc(-c2ccc3c(c2)OCCO3)cs1	PLK1 PBD block 29.9µM, Sfp PPTase inh inconclusive
O=C1c2ccccc2-c2onc3ccc(NCc4ccco4)c1c23	TrxR1 inh 25µM, VDR inh inconclusive, PLK1 PBD block 3.4µM
COc1cc(/C=C2\C(=O)N(c3ccc(NC(C)=O)cc3)N=C2c2ccccc2)ccc1O	TrxR1 inh inconclusive, VDR inh inconclusive, PLK1 PBD block 24µM
Cc1cc(C)c(S(=O)(=O)NCC(c2ccco2)S(=O)(=O)c2ccccc2)c(C)c1 (configuration not stated)	none (no result: PLK1 PBD block, Sfp PPTase inh)
C[C@H](NC(=O)Cc1ccccc1)C(=O)N1CCC2(CC1)NCCc1[nH]cnc12	PLK1 PBD block 27µM
O=[N+]([O-])c1ccc(O)c(NC(=S)Nc2ccccc2)c1	TrxR1 inh inconclusive, VDR inh inconclusive, PLK1 PBD block 26.7µM, Sfp PPTase inh 50.1µM
COc1ccc(S(=O)(=O)NC(C)CCc2ccccc2)cc1 (configuration not stated)	VDR inh inconclusive, PLK1 PBD block 5.3µM
COc1cc2c(cc1OC)C(CC#N)=NC(C)(C)C2	Sfp PPTase inh 79µM
O=C(OCC(=O)N1CCCC1=O)c1cc2ccccc2o1	PLK1 PBD block 21.2µM (no result: Sfp PPTase inh)
COc1ccc(CC(=O)N[C@@H](C)C(=O)N2CCC3(CC2)NCCc2[nH]cnc23)cc1	none
COc1cccc(/C=N/NC(=O)CC(=O)NCCc2ccc(OC)c(OC)c2)c1	PLK1 PBD block 26.7µM
COc1ccc(Cn2nnnc2C(c2cc3ccc(OC)cc3[nH]c2=O)N2CCC(C)CC2)cc1 (configuration not stated)	TrxR1 inh inconclusive, Sfp PPTase inh 40µM
Cc1ccc(C2(C)NC(=O)N(CC(=O)Nc3ccc(S(=O)(=O)Nc4nccs4)cc3)C2=O)cc1 (configuration not stated)	none (no result: Sfp PPTase inh)
CCCNC(=O)C1(C)CCCN(CCOc2ccccc2)C1 (configuration not stated)	none (no result: mIDH1 inhibitor, TrxR1 inh, TrxR1 substrate, VDR inh, Sfp PPTase inh)
CC1CCCCC1NC(=O)COCc1cc(-c2cccs2)on1 (configuration not stated)	TrxR1 inh 44.7µM
NC(=O)CSc1nnc(-c2cnccn2)n1Cc1ccco1	none
CCc1ccc2[nH]c(=O)c(C(c3nnnn3CCOC)N3CCN(c4ccccc4F)CC3)cc2c1 (configuration not stated)	Sfp PPTase inh 8.9µM
COc1cc(OC)c(Nc2nc3ccc(C(=O)c4ccccc4)cc3n3c(C)nnc23)cc1Cl	VDR inh inconclusive (no result: PLK1 PBD block, Sfp PPTase inh)
CC1(C(=O)CSc2nc3ccccc3[nH]2)CCC(=O)O1 (configuration not stated)	none
O=C1CC[C@@H](O)CCN1CC[C@H](Sc1ccccc1)c1ccccc1	none
CCN(CC)CCCNC(=S)N(Cc1cccs1)Cc1cc2cc3c(cc2[nH]c1=O)OCCO3	none
Cc1ccc(OCCCCn2c(CCNC(=O)C3CCCCC3)nc3ccccc32)cc1	none (no result: mIDH1 inhibitor, PLK1 PBD block, Sfp PPTase inh)
Nc1nc2c(ncn2-c2ccccc2)c(=O)[nH]1	none (no result: Sfp PPTase inh)
Cc1nc2nc(-c3ccc(Cl)cc3)cn2nc1C	none
O=C(Nc1c2c(nn1-c1ccccc1)CS(=O)(=O)C2)c1ccc(Br)o1	none (no result: TrxR1 inh, TrxR1 substrate, VDR inh, Sfp PPTase inh)
CCc1ccccc1NC(=O)c1c(NC(=O)c2ccccc2)sc2c1CCCC2	TrxR1 inh 89.1µM (no result: PLK1 PBD block, Sfp PPTase inh)
Cc1ccnc(NC(=O)C2CC(=O)N(Cc3ccccc3)C2)c1 (configuration not stated)	none (no result: Sfp PPTase inh)
CC1(C(=O)Nc2cnc3ccccc3c2)CCN1Cc1ccc(OC(F)(F)F)cc1 (configuration not stated)	none (no result: mIDH1 inhibitor, TrxR1 inh, TrxR1 substrate, VDR inh, Sfp PPTase inh)
CSc1nnc2c3ccccc3c3ccccc3c2n1	VDR inh inconclusive, PLK1 PBD block 21.2µM
CC(=O)c1ccc(NC(=O)CC2Nc3cccc4cccc(c34)NC2=O)cc1 (configuration not stated)	TrxR1 inh inconclusive, Sfp PPTase inh 50.1µM
CCOc1ccc(C2NC(=O)c3sc(=S)n(-c4ccccc4)c3N2)cc1 (configuration not stated)	VDR inh inconclusive, PLK1 PBD block inconclusive, Sfp PPTase inh inconclusive
OCCN1CCN(CC(O)COCCOc2ccc(Br)cc2)CC1 (configuration not stated)	VDR inh 18µM, PLK1 PBD block 11µM
CC(C)(C)c1ccc(O)c(N=Cc2cc3c(cc2[N+](=O)[O-])OCO3)c1	VDR inh inconclusive, PLK1 PBD block 27µM
Fc1ccc2c(c1)c1n[nH]c(=S)nc1n2CCc1ccccc1	VDR inh inconclusive, PLK1 PBD block 21.2µM
Cc1ccc(C2C=C(c3ccccc3)Nc3ncnn32)cc1 (configuration not stated)	TrxR1 inh 45µM, VDR inh inconclusive, PLK1 PBD block 30µM (no result: Sfp PPTase inh)
O=C(Nc1ccc(C(F)(F)F)cc1)c1ccccc1Br	PLK1 PBD block 23.8µM
CC(=O)Nc1ccc(-c2ccnc3c2CC(C)(C(=O)Nc2ccc(C(C)C)cc2)O3)cc1 (configuration not stated)	none (no result: mIDH1 inhibitor, TrxR1 inh, TrxR1 substrate, VDR inh, Sfp PPTase inh)
O=C(/C=C/c1ccccc1)N/C(=C/c1ccccc1)C(=O)Nc1ccc(C(=O)O)cc1	VDR inh inconclusive, PLK1 PBD block 26.7µM
COc1ccc([N+](=O)[O-])cc1NC(=S)Nc1ccccc1	Sfp PPTase inh inconclusive
CCc1ccc(NC(=O)c2cc(CN3CCOCC3)on2)cc1	none (no result: PLK1 PBD block, Sfp PPTase inh)
O=Cc1cn(CC(=O)N2CCCCC2)c2ccccc12	none
CCOc1ccc(NC(=O)Nc2cccs2)cc1	Sfp PPTase inh 56µM
C=C[C@H](CC(C)C)N(Cc1ccccc1)S(=O)(=O)N(Cc1ccccc1)[C@H](C=C)CC(C)C	none (no result: mIDH1 inhibitor, VDR inh, PLK1 PBD block, Sfp PPTase inh)
COCC1=C(C(=O)OC(C)OC(=O)OC(C)C)N2C(=O)[C@@H](NC(=O)/C(=N\OC)c3csc(N)n3)[C@H]2SC1 (some centres not stated)	none (no result: Sfp PPTase inh)
O=C(NC1CCC(O)CC1)c1ccc(-c2ccc([N+](=O)[O-])cc2)o1 (configuration not stated)	TrxR1 inh 3.2µM, VDR inh inconclusive, PLK1 PBD block inconclusive, Sfp PPTase inh inconclusive
O=C(OCc1nc2scc(-c3ccccc3)c2c(=O)[nH]1)c1ccco1	none (no result: Sfp PPTase inh)
COc1cc2nc(C3CCC3)n(NC(=O)C3CCC(OC)CC3)c(=O)c2cc1OC (configuration not stated)	none
O=C1COc2ccc(C(=O)CCl)cc2N1	TrxR1 inh inconclusive, PLK1 PBD block 1.9µM
CCc1ccc(NS(=O)(=O)c2[nH]ncc2C(=O)OC)cc1	none (no result: PLK1 PBD block, Sfp PPTase inh)
CN(Cc1ccccc1)c1ccc(C=O)cc1	none (no result: mIDH1 inhibitor, VDR inh, PLK1 PBD block, Sfp PPTase inh)
CCOC(=O)c1c(NC(=O)CSc2nnc(C)s2)sc2c1CCN(C)C2	Sfp PPTase inh 18µM
CCC(CC)c1nnc(NC(=O)CCS(=O)(=O)Cc2ccccc2)s1	PLK1 PBD block 24µM, Sfp PPTase inh 63µM
O=C(NCCN1C(=O)C2C3C=CC(C3)C2C1=O)NCc1ccccc1 (configuration not stated)	VDR inh 89.1µM
O=[N+]([O-])c1ccc(NNC(=S)Nc2ccccc2)cc1	TrxR1 inh inconclusive, VDR inh 44.7µM, PLK1 PBD block inconclusive, Sfp PPTase inh 3.55µM
CC(C(=O)NC1C=CS(=O)(=O)C1)N1C(=O)/C(=C/c2cccc(Cl)c2)SC1=S (configuration not stated)	VDR inh inconclusive, PLK1 PBD block inconclusive
Cc1sc(NC(=O)C2CCCCC2C(=O)O)c(C(N)=O)c1-c1ccccc1 (configuration not stated)	PLK1 PBD block inconclusive
Cn1ccnc1C(O)c1ccccc1 (configuration not stated)	none

Screening results: PubChem, National Center for Advancing Translational Sciences (NCATS)
